Laboratory results reported in PubChem BioAssay (Tox21).
A number with no mark means an inactive call. Activity calls are given as the source filed them. The call rests on the fitted dose curve; in most records, active means well fitted inhibition curve with a large enough effect in the repeat runs (not every such curve was filed as active); inconclusive means weak or mixed curves; inactive means flat fitted curve, though single readings scatter.

Target: Thyrotropin-releasing hormone receptor (Homo sapiens) (UniProt P34981)
Test: qHTS assay to identify small molecule antagonists of the thyrotropin-releasing hormone receptor (TRHR) signaling pathway (AID 1346877)
Details: TRHR-HEK293, TRH-induced calcium fluorescence, antagonist mode; series mostly up to 51.3 µM; activity, negative = inhibition: at the top concentration
From the text: National Center for Advancing Translational Sciences [NCATS]
NIH Chemical Genomics Center [NCGC]
U.S. Environmental Protection Agency [EPA]
National Institutes of Environmental Health Sciences [NIEHS]
National Toxicology Program [NTP]
U.S. Food and Drug Administration [FDA]
Thyrotropin-releasing hormone (TRH) receptor (TRHR) is a G-protein-coupled receptor which binds the tripeptide thyrotropin releasing hormone. TRHR is found in the brain and, when bound by TRH, acts (through phospholipase C) to increase intracellular inositol trisphosphate. It plays a crucial role in the anterior pituitary where it controls the synthesis and secretion of thyroid stimulating hormone and prolactin. The TRHR-Hek293 assay is a cell-based assay, and it has the potential to screen G protein-coupled receptors. A compound/drug can either activate (agonist) or suppress (antagonist) GPCRs that can be monitored by levels of intracellular calcium. In this assay, the Tox21 10K compound library was screened to identify potential TRHR antagonists.
Tox21 Assay Protocol Summary:
The TRHR-Hek293 cells were dispensed at 1500cells/4uL/well in 1536-well black-clear bottom plates using a Multidrop dispenser. After the assay plates were incubated at a 37 C/5% CO2 incubator for 18 hours, 4 uL of Dye-Loading Solution was added to each well. The plates were incubated at 37 C for 2 hours. For agonist mode, 23 nL of compounds dissolved in DMSO, positive controls or DMSO only was transferred to the assay plate by a pin tool. The fluorescence intensity in the plates was measured using FDSS 7000EX kinetic plate reader for 3 min at 1 sec intervals. For antagonist mode, 23 nL of compounds dissolved in DMSO, positive controls or DMSO only was transferred to the assay plate by a pin tool. After 5 min incubation at room temperature, 1 uL of TRH was added on the top of the cell/compound mixtures to achieve a final agonist concentration of 1 nM. The fluorescence intensity in the plates was measured using FDSS 7000EX kinetic plate reader for 3 min at 1 sec intervals. Each test compound was measured at 15 concentrations and in triplicates.
On the % scale 0 is the no-effect control and ±100 the full control effect.

Chain of Thyrotropin-releasing hormone receptor (Homo sapiens) (P34981 whole entry, looked up): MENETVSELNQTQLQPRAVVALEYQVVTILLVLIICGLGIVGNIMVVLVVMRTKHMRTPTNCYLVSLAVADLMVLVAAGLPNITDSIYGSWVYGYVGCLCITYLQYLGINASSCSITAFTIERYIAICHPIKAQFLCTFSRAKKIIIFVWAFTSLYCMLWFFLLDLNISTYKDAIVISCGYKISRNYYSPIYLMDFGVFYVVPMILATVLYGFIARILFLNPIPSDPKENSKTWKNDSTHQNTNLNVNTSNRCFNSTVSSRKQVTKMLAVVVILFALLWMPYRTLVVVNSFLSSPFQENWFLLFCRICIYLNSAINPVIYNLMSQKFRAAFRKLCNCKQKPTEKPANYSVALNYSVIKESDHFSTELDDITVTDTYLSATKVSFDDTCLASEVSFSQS

| SMILES | activity, negative = inhibition | Potency |
| --- | --- | --- |
| CCCCCCCCCCCCBr | 1.07% |  |
| COC[C@H](C)N(C(=O)CCl)c1c(C)csc1C | -2.12% |  |
| ClC1=C(Cl)[C@]2(Cl)[C@H]3[C@H]([C@H]4C=C[C@H]3C4)[C@@]1(Cl)C2(Cl)Cl | 0.209% |  |
| CCCN(CCC)CCc1c[nH]c2ccccc12 | 0.0268% |  |
| Nc1ccccc1C(=O)Oc1ccc2ccccc2c1 | -6% |  |
| ClCCN1CCOCC1 | -1.69% |  |
| ClCc1ccccc1CCl | 4.68% |  |
| CC(C)(O)c1cnn2c(-c3ccc(F)c(-c4c(F)cccc4C#N)c3)cnc2n1 | 5.68% |  |
| Oc1c(Cl)c(Cl)cc(Cl)c1Cl | -7.62% |  |
| C1CCC2CCCCC2C1 (stereo not given) | -2.39% |  |
| CC(C)CCCCCCCOP(=O)(Oc1ccccc1)Oc1ccccc1 | 0.625% |  |
| O=C(NC(=O)c1c(F)cccc1F)Nc1cc(Cl)c(OC(F)(F)C(F)F)c(Cl)c1 | 1.66% |  |
| Nc1ccc(Sc2ccc(N)cc2)cc1 | 6.48% |  |
| CC[C@H]1C[C@@H]2C[C@H]3c4[nH]c5ccc(OC)cc5c4CCN(C2)[C@@H]13 | -94.7% |  |
| C[C@]12CC[C@@H]3c4ccc(OC(=O)N(CCCl)CCCl)cc4CC[C@H]3[C@@H]1CC[C@@H]2O | 1.04% [at 23.6 µM] |  |
| N#CCCO | -1.68% |  |
| CCSC(C)CC1CC(=O)C(/C(CC)=N/OC/C=C/Cl)=C(O)C1 (stereo not given) | 3.67% [at 23.6 µM] |  |
| ClC1=C(Cl)[C@]2(Cl)[C@@H]3[C@@H](Cl)[C@@H](Cl)C[C@@H]3[C@@]1(Cl)C2(Cl)Cl | -1.4% |  |
| CCOc1cc(C(C)(C)C)ccc1C1COC(c2c(F)cccc2F)=N1 (stereo not given) | -11.1% [at 23.6 µM] |  |
| CC(C)CC(C)N (stereo not given) | -0.135% |  |

| SMILES | activity, negative = inhibition | Potency |
| --- | --- | --- |
| CC(C)CBr | 0.778% |  |
| Nc1ccc(Cc2ccc(N)c(Cl)c2)cc1Cl | 3.58% |  |
| CC(C)CC(C)Nc1ccc(Nc2ccccc2)cc1 (stereo not given) | -9.51% |  |
| C[C@@H](Oc1ccc(Cl)cc1Cl)C(=O)O | -5.06% |  |
| C=CC(=O)OCC(COC(=O)C=C)(COC(=O)C=C)COC(=O)C=C | 0.855% |  |
| C=CC(=O)OCCCCOC(=O)C=C | -6.76% |  |
| CCC(C)(C)C(=O)OC1=C(c2ccc(Cl)cc2Cl)C(=O)OC12CCCCC2 | -2.85% |  |
| Clc1ccc(-c2ccc(Cl)c(Cl)c2Cl)c(Cl)c1Cl | 0.179% |  |
| O=[N+]([O-])c1cc([N+](=O)[O-])c2ccccc2c1 | 0.0106% |  |
| O=[N+]([O-])c1cc(Cl)ccc1Cl | 1.05% |  |
| c1ccc(Nc2ccc3ccccc3c2)cc1 |  | inactive |
| CC(C)(C)c1ccc(CSc2cnn(C(C)(C)C)c(=O)c2Cl)cc1 | 0.592% |  |
| O=C1NCN(c2ccccc2)C12CCN(CC1COc3ccccc3O1)CC2 (stereo not given) | 0.824% [at 23.6 µM] |  |
| C=CCOC(N)=O | 3.07% |  |
| S=C=Nc1cccc2ccccc12 | 0.352% |  |
| CCCCCCCCCCCCCN1CC(C)OC(C)C1 (stereo not given) | 1.26% |  |
| FC(Cl)(Cl)Cl | 6.49% |  |
| C[C@]12Cc3nonc3C[C@@H]1CC[C@@H]1[C@@H]2CC[C@@]2(C)[C@H]1CC[C@]2(C)O | -0.206% [at 23.6 µM] |  |
| Clc1ccc(C(c2ccc(Cl)cc2)C(Cl)(Cl)Cl)cc1 |  | inactive |
| CC[C@H](C)[C@H]1O[C@]2(C=C[C@@H]1C)C[C@@H]1C[C@@H](C/C=C(\C)[C@@H](O[C@H]3C[C@H](OC)[C@@H](O[C@H]4C[C@H](OC)[C@@H](O)[C@H](C)O4)[C@H](C)O3)[C@@H](C)/C=C/C=C3\CO[C@@H]4[C@H](O)C(C)=C[C@@H](C(=O)O1)[C@]34O)O2 | 0.815% [at 23.6 µM] |  |
